Measurements published in PubChem BioAssay (Tox21).
Results filed as inconclusive are left out. Unmarked numbers belong to inactive results. The call rests on the fitted dose curve; in most records, active means well fitted activation curve with a large enough effect in the repeat runs; inconclusive means weak or mixed curves; inactive means flat fitted curve, though single readings scatter.

Test: Caspase-3/7 induction in HepG2 cells by small molecules, qHTS assay (AID 1346978); further: nearly all actives have a fitted effect of over 15% in size
Settings: HepG2 caspase-3/7 activation, Caspase-Glo luminescence, 17 h; series mostly up to 92.4 µM; caspase activation: at the top concentration
Description: National Center for Advancing Translational Sciences [NCATS] NIH Chemical Genomics Center [NCGC] U.S. Environmental Protection Agency [EPA] National Institutes of Environmental Health Sciences [NIEHS] National Toxicology Program [NTP] Assay overview: Apoptosis is a process of programmed cell death and plays a central role in the development of multicellular organisms. It is a highly regulated process and induces cell death by activating caspases, which are the members of cysteine aspartic acid-specific protease (caspase) family. Caspases involved in apoptosis are classified by their mechanism of action as initiator caspases (caspase-2, -8, -9 and -10) and executioner caspases (caspase-3, -6, and -7). Inhibition of apoptosis results in number of cancers, autoimmune diseases, inflammatory diseases and viral infection. To identify small molecule compounds that induce apoptosis, a homogeneous, luminescent Caspase-Glo 3/7 assay was used. Wild type HepG2 cells were used to screen Tox21 libraries for identifying caspase-3/7 activity inducers.
Assay Protocol Summary: HepG2 cells were dispensed at 2,000 per well in 5uL of culture medium into white solid bottom 1536-well plates (Corning Life Sciences, Corning, NY) using a Multidrop Combi (Thermo Scientific, Waltham, MA) dispenser. The assay plates were incubated at 37 C and 5% CO2 for 5hr, and then 23nL of compounds dissolved in DMSO and positive control were transferred using a Pintool station (Wako, San Diego, CA). The assay plates were incubated at 37C and 5% CO2 for 17hr. For caspase-3/7 activity read, 4uL of Caspase-Glo 3/7 reagent (Promega Corporation, Madison, WI) was added to each well of the assay plates using Flying Reagent Dispenser (FRD, Aurora Discovery, San Diego, CA) and incubated the assay plates at room temperature for 30min. The luminescence signal was quantified using a ViewLux plate reader (Perkin Elmer, Shelton, CT).
On the % scale 0 is the no-effect control and ±100 the full control effect.

SMILES	caspase activation
COC=O	-1.76% [at 8.39 µM]
Sc1nc(S)nc(S)n1	0.0934% [at 42.5 µM]
Cc1c(-c2cccnc2)c2ccccc2n1CCCCC(=O)O	11.1%
CC(=O)Nc1cccc(N)c1	-1.29%
Oc1ccc(CCNCCCCCCNCCc2ccccc2)cc1O	0.0041% [at 42.5 µM]
CS(C)=O	-0.504%
CC1(C)CC(O)CC(C)(C)N1[O]	-0.34%
O=C(OCCCCCOC(=O)c1ccccc1)c1ccccc1	0.303%
CCc1ccc2c(c1)C(=O)c1ccccc1C2=O	-14.1%
CCC(C)C1N=C(C)C(C)S1 (stereo not given)	1.93%
CC(C)CCCCCOC(=O)CS	-1.01%
O=C(O)c1ccc(O)c(O)c1	0.124%
COC(=O)C(C)(C)C	0.167%
C/C(=C(\CCO)SS/C(CCO)=C(\C)N(C=O)Cc1cnc(C)nc1N)N(C=O)Cc1cnc(C)nc1N	2.67% [at 42.5 µM]
CC1=C(C)C(=O)C(CCCCC#CCCCC#CCO)=C(C)C1=O	-1.29% [at 42.5 µM]
O=C(Cl)c1cc(Cl)cc(Cl)c1	-2.61%
COc1cc(C)c(Cc2cnc(N)nc2N)cc1OC	0.178% [at 42.5 µM]
NC(=O)c1ccccc1	-1.02%
CCCCCCCCCCCCN1CCOCC1	1.99%
CCCCCCCCCCCCSC#N	-0.768%

SMILES	caspase activation
CC1=CC(=C(c2ccc(N)cc2)c2ccc(N)cc2)C=CC1=N	0.381% [at 8.39 µM]
CC1(C)CC(=O)CC(C)(C)N1	0.107%
CC(O)C(C)O (stereo not given)	0.225%
CCCC(=O)OCc1ccccc1	-1.44%
CCOC(C)OCC	0.0319%
COc1ccc(/C=C/c2cc(OC)cc(=O)o2)cc1	-6.87% [at 42.5 µM]
CC(C(=O)O)c1ccc(/C=C2\CCCCC2=O)cc1 (stereo not given)	-1.55% [at 42.5 µM]
CCC(=O)O[C@@H]1C[C@H]2CC[C@]1(C)C2(C)C	0.75%
CC[C@H](NC(C)C)[C@H](O)c1ccc(O)c2[nH]c(=O)ccc12	-2.14% [at 42.5 µM]
COc1ccnc2c1CCCCC2S(=O)c1nc2ccccc2[nH]1 (stereo not given)	0.0117% [at 42.5 µM]
C[C@H](N)C(=O)N[C@@H](C)C(=O)NC1[C@H]2CN(c3nc4c(cc3F)c(=O)c(C(=O)O)cn4-c3ccc(F)cc3F)C[C@@H]12 (stereo not given in full)	-0.45% [at 42.5 µM]
CCOCCn1c(N2CCCN(C)CC2)nc2ccccc21	-0.852% [at 42.5 µM]
Cc1c(N=C=O)cccc1N=C=O	0.787%
O=C1C=CCCC1	-2.05%
C=C[Si](OCC)(OCC)OCC	-1.06%
CCCOC(C)=O	-1.04%
COc1ccc(C(=O)c2ccc(C)cc2)c(O)c1	-2.17%
Cc1ccccc1CCO	0.392%
S=c1[nH][nH]c(=S)s1	-1.47%
SCCOCCOCCS	2.28%
